{"source": "PubChem BioAssay (NCI)", "note": "Compounds without any hit were thinned out: in the full panel of roughly 83,000, 20% have a hit.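 Percent growth is the endpoint: 0 to 100 indicates growth inhibition (40 means 60% inhibition), 0 means no net growth, and negative values indicate cell death.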 Unmarked numbers belong to inactive results. Activity calls are given as the source filed them. How the source made its calls: active means growth percent below 10; inactive means the rest.", "data": [{"test_system": "OVCAR-4 ovarian", "assay": "NCI-60 one-dose screen, 48 h (100 = growth as untreated, 0 = no growth, -100 = all killed)", "conditions": "10 µM unless noted", "values": [{"compound": "O=C1Nc2ccc(Cl)cc2/C1=C\\c1c(-c2ccc(F)cc2)nc2ccccn12", "growth": "-69.7% (active)"}, {"compound": "O=C(O/C(=C/c1ccccc1)C(F)(F)F)c1ccccc1", "growth": "103%"}, {"compound": "COC(=O)c1ccc2c(c1)nc(-c1cc3ccccc3[nH]c1=O)n2-c1cc(C(C)(C)C)[nH]n1", "growth": "86.7%"}, {"compound": "O=c1c2cc(Br)cc(Br)c2nc(-c2ccc(Cl)cc2)n1/N=C/c1cccc(F)c1", "growth": "-11% (active)"}, {"compound": "CCOC(=O)Nc1ccc2nc(N3CCCCCC3)sc2c1", "growth": "57.5%"}, {"compound": "COc1ccc(C(=O)N2N=C(c3ccc(F)cc3)CC2c2cn(-c3ccccc3)nc2-c2ccccc2)cc1", "note": "(stereo not given)", "growth": "68.2%"}, {"compound": "N=c1nc(N2CCCCC2)cc(N)n1O", "growth": "92.5%"}, {"compound": "COc1ccc(C2NC(=O)c3cc4c(cc3N2)OCO4)cc1", "note": "(stereo not given)", "growth": "59.5%"}, {"compound": "O=C1OCC2=C1C(c1ccccc1)c1cc3c(cc1N2CCO)OCO3", "note": "(stereo not given)", "growth": "52%"}, {"compound": "COc1ccc(/C=C/c2nc(NCCCN(C)C)c3ccccc3n2)cc1", "growth": "62.9%"}, {"compound": "c1ccc(CCn2cccc2)nc1", "growth": "113%"}, {"compound": "Fc1ccc(-c2nc(-c3ccc(-c4nc5ccc(F)cc5[nH]4)cc3)no2)cc1", "growth": "-8.43% (active)"}, {"compound": "N=C(N)c1ccc(NCCNc2ccc(C(=N)N)cc2)cc1", "growth": "110%"}, {"compound": "COc1ccc(CC2c3cc(OC)c(OC)cc3CC[N+]2(C)CCC(=O)OCCCCCOC(=O)CC[N+]2(C)CCc3cc(OC)c(OC)cc3C2Cc2ccc(OC)c(OC)c2)cc1OC", "note": "(stereo not given)", "growth": "89.8%"}, {"compound": "O=C1Nc2ccccc2/C1=C\\c1nc(C2CCN(S(=O)(=O)c3ccc(F)cc3)CC2)n2ccccc12", "growth": "13.6%"}, {"compound": "COc1ccc(Nc2nc(N)nc3c(=O)[nH]ccc23)cc1", "growth": "111%"}]}, {"test_system": "SK-OV-3 ovarian", "assay": "NCI-60 one-dose screen, 48 h (100 = growth as untreated, 0 = no growth, -100 = all killed)", "conditions": "10 µM unless noted", "values": [{"compound": "N/N=C(\\C(=N\\N)c1ccccc1)c1ccccc1", "growth": "99.4%"}, {"compound": "C=C(C)[C@@H]1CC[C@]2(C(=O)NS(=O)(=O)c3ccccc3)CC[C@]3(C)[C@H](CC[C@@H]4[C@@]5(C)CC[C@H](OC(=O)NS(=O)(=O)c6ccccc6)C(C)(C)[C@@H]5CC[C@]43C)[C@@H]12", "growth": "29.7%"}, {"compound": "O=[N+]([O-])c1ccc(N/N=C/c2ccccc2O)nc1", "growth": "32.7%"}, {"compound": "CN1C(=O)N(C)C2C1NN=c1s/c(=C\\c3ccc(C(F)(F)F)cc3)c(=O)n12", "note": "(stereo not given)", "growth": "32.1%"}, {"compound": "CC(C)c1ccc(-c2cnc3nonc3n2)cc1", "growth": "82.4%"}, {"compound": "COc1ccc(N=C2CSc3nnc(-c4cc(F)c(Cl)cc4Cl)n3N2)cc1", "growth": "-42.3% (active)"}, {"compound": "O=C1C=CN2C(=O)CC=CC2[C@@H]1O", "note": "(stereo not given in full)", "growth": "104%"}, {"compound": "CCCNCCC(C)=O", "growth": "116%"}, {"compound": "O=C(Cc1ccc([N+](=O)[O-])cc1)Oc1ccccc1", "growth": "110%"}, {"compound": "CN(C)c1ccc(/C=C\\c2cccc[n+]2C)cc1", "growth": "42.2%"}, {"compound": "COc1cccc(NC(=O)OC(C)C)c1", "growth": "104%"}, {"compound": "COC(=O)c1ccc2c(c1)nc(-c1ccc(Cl)cc1)n2-c1cc(C(C)(C)C)[nH]n1", "growth": "104%"}, {"compound": "Cc1ccc(Nc2cc(Cl)c([N+](=O)[O-])cc2[N+](=O)[O-])cc1", "growth": "83.5%"}, {"compound": "CCOC(=O)c1cc(C(=O)OCC)c(C)nc1C", "growth": "114%"}, {"compound": "O=C(Nc1cccc(C2=NCCN2)c1)c1ccc(N=Nc2ccc(C(=O)Nc3cccc(C4=NCCN4)c3)cc2)cc1", "growth": "77.3%"}, {"compound": "Cc1c(C(=O)CCl)c(=O)n(-c2ccccc2)n1C", "growth": "103%"}, {"compound": "O=C1/C=C/[C@@H](O)[C@@H]2C[C@@H](O)C[C@H]2/C=C/CCC[C@H]([C@@H](O)CO)O1", "growth": "91.6%"}, {"compound": "CC(=O)N1N=C(C2C(=O)N(C)C(=O)N(C)C2=O)CC1c1ccccc1C(=O)O", "note": "(stereo not given)", "growth": "94.8%"}, {"compound": "Cn1c(=O)c2c(nc(N/N=C/c3ccccc3Cl)n2C)n(C)c1=O", "growth": "110%"}, {"compound": "O=C1Nc2ccc(Cl)cc2/C1=C\\c1c(-c2ccc(F)cc2)nc2ccccn12", "growth": "-52.1% (active)"}, {"compound": "O=C(O/C(=C/c1ccccc1)C(F)(F)F)c1ccccc1", "growth": "111%"}, {"compound": "COC(=O)c1ccc2c(c1)nc(-c1cc3ccccc3[nH]c1=O)n2-c1cc(C(C)(C)C)[nH]n1", "growth": "105%"}, {"compound": "O=c1c2cc(Br)cc(Br)c2nc(-c2ccc(Cl)cc2)n1/N=C/c1cccc(F)c1", "growth": "52%"}, {"compound": "CCOC(=O)Nc1ccc2nc(N3CCCCCC3)sc2c1", "growth": "5.7% (active)"}]}]}
